The text below walks through data of PubChem BioAssay (NCI).

Holding throughout (experiment): NCI-60 one-dose screen, 48 h (100 = growth as untreated, 0 = no growth, -100 = all killed)
What all share (settings): 10 µM unless noted

The subject of test [1] is HCT-15 colon.
Test [2] deals with HT29 colon.
The subject of test [3] is SNB-75 CNS.
Test [4] relates to SNB-19 CNS.
In test [5] the test system is PC-3 prostate.
The test system of test [6] is SK-MEL-5 melanoma.
The subject of test [7] is UACC-62 melanoma.
The test system of test [8] is LOX IMVI melanoma.
In test [9] the test system is SK-MEL-28 melanoma.
In test [10] the test system is SK-MEL-2 melanoma.
Test [11] deals with EKVX NSCLC.
The test system of test [12] is SN12C renal.
For test [13], the system named is TK-10 renal.
The test system of test [14] is ACHN renal.
Test [15] concerns A498 renal.
Test [16] relates to CCRF-CEM leukemia.
In test [17] the test system is UO-31 renal.
The test system of test [18] is CAKI-1 renal.
For test [19], the system named is MOLT-4 leukemia.

Structures are written as SMILES. The panel holds about 83,000 compounds, 20% with a hit somewhere; the sample as a whole holds those more often.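 Cell lines were cultured in 96-well plates, exposed to a single compound concentration, and assessed for percent growth 48 hours later.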 Values without a mark were called inactive. Active and inactive are the calls of the source. The calls were made as follows: active = growth percent below 10; inactive = the rest.

Take `COP(=O)(OC)C(c1ccc(O)cc1)(c1ccc(O)cc1)c1ccc(O)cc1`: the growth in test [1] was 102%; in test [2], 110%; in test [3], 112%; in test [4], 106%; in test [5] it was 92.8%; in test [6], 87.3%. Besides, the growth in test [7] was 98.7%; in test [8], 103%; in test [9], 118%; in test [10], 101%; in [11] it was 113%; in [12], 105%. For the same compound, the growth in [13] is 124%; in [14], 103%; in test [15], 98.7%; in [16], 5.74% (active).
Consider `CCCCNCCCN(CCCC)CCCNCCCC`, for which the growth was 93.2% in test [1]; 105% in test [2]; 110% in test [3]; 98.2% in [4]; 90.4% in test [5]; 97.3% in test [6]. Besides, the growth in [7] was 96.5%; in [8], 104%; in test [9], 99.6%; in test [10] it was 112%; in [12] it was 89%; in [17], 83.7%. Further, the growth in test [13] is 97.3%; in [14] it was 104%; in test [18] it was 91.1%; in test [15] it was 94.6%; in test [19] it was 103%.
Turning to `O=C(CN1CCN(c2ccc(Cl)cc2)CC1)N1CCN(c2nnc(-c3ccc(Cl)cc3)c(-c3ccc(Cl)cc3)n2)CC1`, the growth is 59% in [1]; 57.3% in test [2]; 75.6% in test [3]; 78% in test [4]; 30.5% in test [5]; 58.2% in [6]. Also, the growth is 69.9% in test [7]; 51.8% in [8]; 93.6% in [9]; 71.2% in test [11]; 75.5% in test [12]; 37.9% in test [17]. Besides, the growth in test [13] was 102%; in [14], 68.5%; in [18] it was 168%; in test [15], 56.9%; in test [16], 10.4%; in test [19] it was -40.9% (active).
For the compound `CCOC(=O)Nc1cc(-c2ccc(C)c(NS(C)(=O)=O)c2)nn2c(C)nnc12`, the growth in test [1] is 9.95% (active); in test [2], 9.76% (active); in test [3], 1.74% (active); in test [4], 39.1%; in test [5], 23.8%; in test [6], -57.2% (active). Moreover, the growth in test [7] was 12.9%; in test [8] it was -22.7% (active); in [9], 14.3%; in [10] it was 13.5%; in test [12] it was 32%; in test [17], -1.22% (active). Also, the growth was -3.12% (active) in [13]; 8.87% (active) in [14]; 3.16% (active) in test [18]; -7.14% (active) in test [15]; 24.5% in test [16].
Regarding `COc1cc(OC)c2c(c1Cl)O[C@]1(C2=O)C(OCc2ccccc2)=CC(=O)C[C@H]1C`, the growth in [1] was 15.7%; in [2] it was 7.63% (active); in [3] it was 24.2%; in [4] it was 36.2%; in test [5] it was 6.5% (active); in [6], -75% (active). For the same compound, the growth in test [7] was 6.94% (active); in test [8] it was 17.9%; in [9], 16.4%; in [10] it was 2.04% (active); in test [17], 9% (active); in [13], 15.9%. For the same compound, the growth was 6.86% (active) in [14], 10.9% in test [18], -0.948% (active) in [15] and 10.4% in [16].
Regarding `COc1ccc(-c2c3c(N)nc(-c4ccncc4)nc3nc3c2c(C)nn3-c2ccccc2)cc1`, the growth in [1] is 57.1%; in [2], 23.9%; in test [3], 80.6%; in test [4], 80.7%; in test [5], 61%; in test [6], 72.6%. In addition, the growth in test [7] was 64.1%; in test [8], 41.2%; in [9] it was 56.2%; in test [10] it was 48.1%; in test [12] it was 83.7%; in test [17], 85.4%. Also, the growth in [13] is 47%; in test [14] it was 3.79% (active); in [15], 73.2%; in test [19], 51.2%.
In the case of `OCCN1CCN(CCCN2c3ccccc3Sc3ccc(C(F)(F)F)cc32)CC1`, the growth in test [1] is 18.3%; in test [2] it was -43% (active); in test [3], 46.3%; in [4] it was 62.7%; in test [5] it was 20.4%; in [6] it was -93.3% (active). Besides, the growth is -55.5% (active) in [7]; -41.6% (active) in test [8]; -86.6% (active) in test [9]; 8.96% (active) in test [10]; 43.6% in [12]; 32.5% in [17]. Also, the growth is 4.29% (active) in test [13]; 25.7% in test [18]; 44.5% in test [15]; 29.7% in test [16]; -16% (active) in test [19].
For the compound `CC(NNC(=S)N1CCCCCC1)c1ccc2ccccc2n1` (stereo unspecified), the growth in [1] was 30.8%; in test [2], 35.9%; in test [3], 71.4%; in [4] it was 44.1%; in test [5], 34.6%; in [6] it was 30.9%. Moreover, the growth in test [7] was 11.3%; in [8], 29.6%; in [9], 54.7%; in [10] it was 90.2%; in test [12], 37.3%; in [17], 9.9% (active). In addition, the growth in test [13] is 41.9%; in test [14], 16.7%; in test [18], -9.22% (active); in [15] it was 71.1%; in test [19], 28.3%.
Turning to `Cc1[nH]c(=O)[nH]c(=O)c1CCSSCCc1c(C)[nH]c(=O)[nH]c1=O`, the growth in test [1] is 113%; in test [2] it was 99.2%; in test [3] it was 97.1%; in [4], 105%; in test [5] it was 99.6%; in [6], 103%. Besides, the growth in test [7] was 104%; in test [8], 97.8%; in test [9], 114%; in test [10] it was 102%; in test [12] it was 104%; in test [17], 83.3%. The growth in [13] is 101%; in [14] it was 104%; in test [18], 97.1%; in test [15], 107%; in test [19], 100%.
